Laboratory results reported in PubChem BioAssay (NCI).
The panel holds about 83,000 compounds, 20% with a hit somewhere; the sample as a whole holds those more often.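 The endpoint reported here, percent growth, reads 100 for growth as untreated, 0 for no net growth and -100 for all cells dead.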 Activity calls are given as the source filed them.

The compounds below were run on LOX IMVI melanoma (assay: NCI-60 one-dose screen, 48 h (100 = growth as untreated, 0 = no growth, -100 = all killed)). Settings: 10 µM.
Experimental: Growth inhibition of the LOX IMVI human tumor cell line is measured as a screen for anti-cancer activity. Cells are grown in 96 well plates and exposed to the test compound for 48 hours. Compounds are tested at a single concentration, which is 10^-5 M for most compounds. The reported endpoint is percent growth (GI% or GIPRCNT), where numbers from 0 - 100% represent growth inhibition, and numbers from -100% - 0 represent cell death. For example, a value of 40 represents 60% growth inhibition. A value of 0 means no net growth occurred over the course of the experiment. A value of -40 indicates 40% of cells at the beginning of the experiment died by the end of the experiment. A value of -100 means all cells are dead at the end of the experiment.
NCI-60 Human Tumor Cell Lines Screen was performed using the standard one-dose NCI protocol, which is described in more detail at https://dtp.cancer.gov/discovery_development/nci-60/default.htm.
Compounds with GIPRCNT values below 10 were considered active. Activity score was based on GIPRCNT using the following formula: […]
Score is 0 for GIPRCNT values of 100 or above, 50 for GIPRCNT values of 0, and 100 for GIPRCNT values of -100.

Row | SMILES | growth
1 | Cc1ccccc1C1N=C2Oc3ccccc3C=C2C(=O)N1 (stereo not given) | 57.3% (inactive)
2 | CC(=O)N(C)c1ccc([N+](=O)[O-])cc1 | 98.4% (inactive)
3 | O=c1cc(-c2ccccc2)nc2cc(-c3ccco3)[nH]n12 | 86.1% (inactive)
4 | CCCCCCCO | 99.8% (inactive)
5 | S=c1nn[nH]c2ccccc12 | 93.6% (inactive)
6 | O=C(c1ccccc1)C1CCC1 | 106% (inactive)
7 | CC(=O)c1ccc(C(C)(C)C)cc1 | 98.5% (inactive)
8 | Cc1ncc(C#N)c(N)n1 | 100% (inactive)
9 | COC(=O)/C=C\C(=O)OC | 102% (inactive)
10 | COc1ncnc2c1cnn2C | 98% (inactive)
11 | C/C=C/CC(C)C(O)C1C(=O)NC(CC)C(=O)N(C)CC(=O)N(C)C(CC(C)C)C(=O)NC(C(C)C)C(=O)N(C)C(CC(C)C)C(=O)NC(C)C(=O)NC(C)C(=O)N(C)C(CC(C)C)C(=O)N(C)C(CC(C)C)C(=O)N(C)C(C(C)C)C(=O)N1C (stereo not given) | 0.362% (active)
12 | CCN1C(=O)/C(=C/C=C/N(C)c2ccccc2)SC1=S | 91.5% (inactive)
13 | CC(C)=NNc1ccc([N+](=O)[O-])cc1[N+](=O)[O-] | 77.6% (inactive)
14 | CCOc1ccc(/C=C/C(=O)c2ccccc2)cc1 | 93.5% (inactive)
15 | CCOC(=O)/C(C#N)=C/c1cccc(C)c1 | 94.8% (inactive)
16 | O=[N+]([O-])c1ccccc1N=Nc1ccc(O)cc1O | 99.8% (inactive)
17 | O=C1Cc2cc(O)ccc2O1 | 83.1% (inactive)
18 | CC(=O)Cc1cc(-c2cc(CC(C)=O)[nH]n2)n[nH]1 | 96.3% (inactive)
19 | CCCNc1ccc(C2=NCCCN2)cc1 | 95.1% (inactive)
20 | CC(=O)/C(Cc1ccccc1)=N/O | 94.2% (inactive)

Row | SMILES | growth
21 | Cc1cc(C)c(N)c(S(=O)(=O)O)c1 | 93.9% (inactive)
22 | CC(C)(O)C#CC#CC(C)(C)O | 97% (inactive)
23 | O=c1[nH]c(O)c(/C=C2/C=Nc3ccccc32)[nH]1 | 96.6% (inactive)
24 | CCOc1ccccc1/C=N/Nc1nc2ccccc2o1 | 94.1% (inactive)
25 | CC1OC(Oc2c(-c3ccc(O)c(O)c3)oc3cc(O)cc(O)c3c2=O)C(O)C(O)C1O (stereo not given) | 97.1% (inactive)
26 | CNC(=S)NC(C)(C)C | 105% (inactive)
27 | COC1=CC(=O)c2nc(Cl)ccc2C1=O | -95.7% (active)
28 | COc1cccc(COC(=O)Nc2ccccc2)c1OC | 103% (inactive)
29 | CN(C)c1ccc(C(c2ccc(O)cc2)c2ccc(N(C)C)cc2)cc1 | 88% (inactive)
30 | OC1CCCc2ccccc21 (stereo not given) | 104% (inactive)
31 | COCCCNC(=O)c1nnn2c1nc(N)c1cc(Cl)ccc12 | 88.3% (inactive)
32 | Cc1cc(=O)cc(C)n1-c1ccccc1 | 98.9% (inactive)
33 | O=[N+]([O-])c1ccc(-c2noc(-c3cccs3)n2)cc1 | 86% (inactive)
34 | COCCOC(=O)c1ccc(C(C)C)cc1 | 95.7% (inactive)
35 | CN(C)c1ccc(CNC(C(=O)c2ccccc2)c2ccccc2)cc1 (stereo not given) | 95.1% (inactive)
36 | CN(C)CCN(Cc1ccccc1)c1ccccc1 | 93.2% (inactive)
37 | Cc1ccc(/C(C#N)=C/c2ccc3c(c2)OCO3)cc1 | 74.9% (inactive)
38 | O=[N+]([O-])c1cccc2nsnc12 | 99.7% (inactive)
39 | CCCCNC1(C#N)CCN(Cc2ccccc2)CC1 | 99.7% (inactive)
40 | COCCCC/C(=N\OCCN)c1ccc(C(F)(F)F)cc1 | 94.8% (inactive)
